Experimental data: article PMC5540273 (PLoS ONE, 2017)

Experiments:
Settings in all cases: concentration: 1 μM, replicates: in singlicate; n = 1
MYO3A = system: MYO3A
MYO3B = system: MYO3B
NDR1 = system: T1, NDR1
T1 construct: gene STK38

NDR2 = system: NDR2
NEK10 = system: NEK10
NEK11 = system: NEK11
NEK1 = system: NEK1
NEK2 = system: NEK2
NEK3 = system: NEK3
NEK4 = system: NEK4
NEK5 = system: NEK5
NEK6 = system: NEK6
NEK7 = system: NEK7
NEK9 = system: NEK9
NIK = system: T2, NIK
T2 construct: gene MAP3K14

NIM1 = system: T3, NIM1
T3 construct: gene MGC42105

NLK = system: NLK
OSR1 = system: T4, OSR1
T4 construct: gene OXSR1

PAK1 = system: PAK1
PAK2 = system: PAK2
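Also: KINOMEscan kinase panel screen.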

SMILES | %Inh (MYO3A) | %Inh (MYO3B) | %Inh (NDR1) | %Inh (NDR2) | %Inh (NEK10) | %Inh (NEK11) | %Inh (NEK1) | %Inh (NEK2) | %Inh (NEK3) | %Inh (NEK4) | %Inh (NEK5) | %Inh (NEK6) | %Inh (NEK7) | %Inh (NEK9) | %Inh (NIK) | %Inh (NIM1) | %Inh (NLK) | %Inh (OSR1) | %Inh (PAK1) | %Inh (PAK2)
COC(=O)c1cccc(NC(=O)NC2CCN(c3ccnc(Nc4ccc(F)cc4)n3)C2)c1 (stereo not shown) [GSK1379725] | 0% | 0% | 0% | 0% | 16% | 0% | 0% | 0% | 1% | 19% | 10% | 0% | 0% | 0% | 0% | 27% | 0% | 10% | 0% | 0%
COc1cccc(NC(=O)Nc2ccc(C)c(-c3ccc(C(=O)Nc4ccncc4)cc3)c2)c1 [GSK1398474] | 0% | 0% | 51% | 0% | 47% | 0% | 25% | 0% | 7% | 15% | 2% | 3% | 0% | 12% | 0% | 0% | 30% | 6% | 29% | 16%
Fc1ccc(-c2nn3cccc(F)c3c2-c2ccncc2)cc1 [GW475620] | 0% | 7% | 0% | 0% | 1% | 0% | 0% | 0% | 0% | 0% | 0% | 2% | 1% | 0% | 37% | 21% | 61% | 2% | 0% | 3%
COc1ccc(Nc2nccc(-c3ccc(NC(=O)c4cc5cc(F)ccc5[nH]4)cc3)n2)cc1 [GSK1229496] | 0% | 0% | 7% | 2% | 0% | 17% | 0% | 0% | 0% | 0% | 14% | 0% | 0% | 0% | 30% | 0% | 23% | 8% | 0% | 0%
COc1ccc(Nc2nccc(NCCNC(=O)Nc3cc(C)ccc3C)n2)cc1 [GSK1379899] | 0% | 0% | 0% | 0% | 2% | 11% | 0% | 0% | 0% | 4% | 0% | 0% | 8% | 5% | 11% | 0% | 0% | 2% | 0% | 0%
O=c1cc(N2CCOCC2)nc2n(Cc3cccc(Cl)c3Cl)c3ccccc3n12 [GSK2299009] | 0% | 6% | 33% | 0% | 9% | 0% | 0% | 14% | 3% | 8% | 30% | 4% | 20% | 24% | 0% | 2% | 25% | 11% | 0% | 5%
Cn1cncc1-c1cc2c(Nc3ccc(OCc4ccccc4)cc3)ncnc2cn1 [GW281179] | 10% | 0% | 10% | 0% | 17% | 13% | 0% | 0% | 0% | 5% | 26% | 0% | 0% | 45% | 3% | 21% | 29% | 14% | 10% | 19%
COc1cccc(C2=C(Nc3cc(Cl)c(O)c(Cl)c3)C(=O)NC2=O)c1 [SB-390767] | 0% | 0% | 0% | 0% | 30% | 1% | 0% | 100% | 13% | 28% | 7% | 0% | 0% | 0% | 4% | 1% | 0% | 15% | 2% | 15%
Cc1ccccc1Cn1ccn2c(=O)cc(N3CCOCC3)nc12 [GSK2269905] | 7% | 0% | 12% | 0% | 2% | 0% | 0% | 13% | 11% | 16% | 4% | 0% | 0% | 0% | 0% | 19% | 9% | 6% | 12% | 13%
CS(=O)(=O)Cc1ccc(Nc2nccc(-c3c(-c4cccc(NC(=O)C5CCCCC5)c4)nn4ncccc34)n2)cc1 [GSK350559] | 0% | 0% | 0% | 17% | 22% | 15% | 0% | 10% | 32% | 25% | 15% | 4% | 18% | 0% | 0% | 32% | 1% | 22% | 7% | 8%
Cn1cnc2c(N)ncnc21 [SKF-97623] | 2% | 15% | 0% | 3% | 0% | 0% | 0% | 0% | 19% | 0% | 0% | 0% | 0% | 0% | 41% | 3% | 0% | 0% | 3% | 5%
